Values joined by “and” are separate entries in the source; they are usually repeats but may differ in a detail not shown here. Identical values can stand only once. Hit rate of the full screen: of about 5,500 compounds, about 2,000 (36%) were called active. Roughly 18% stayed inconclusive and do not appear here. No stated cut-off is given here; in the data, active means normalized growth mostly below about 0.91 (no sharp cut-off); inconclusive means no clear call, values can overlap the other calls; inactive means mostly above about 0.92. The list shows a part of the results.
Test: chemical genetic growth profiling, strain panel (AID 1159580);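 further: tested at 20 µM; growth read once vehicle control cultures reached saturation at 30 °C; 1 = growth at the plate median or of vehicle wells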
Settings: growth OD
[1] = S. cerevisiae deletion strains, locus YAL013W, strain DEP1, stronger effect = lower value
[2] = S. cerevisiae deletion strains, locus YBR229C, strain ROT2, stronger effect = lower value
[3] = S. cerevisiae deletion strains, locus YDL101C, strain DUN1, stronger effect = lower value
[4] = S. cerevisiae deletion strains, locus YDR150W, strain NUM1, stronger effect = lower value
[5] = S. cerevisiae deletion strains, locus YEL061C, strain CIN8, stronger effect = lower value
[6] = S. cerevisiae deletion strains, locus YHR030C, strain SLT2, stronger effect = lower value
[7] = S. cerevisiae deletion strains, locus YJR043C, strain POL32, stronger effect = lower value
[8] = S. cerevisiae deletion strains, locus YKL190W, strain CNB1, stronger effect = lower value
[9] = S. cerevisiae deletion strains, locus YLR039C, strain RIC1, stronger effect = lower value
[10] = S. cerevisiae deletion strains, locus YLR262C, strain YPT6, stronger effect = lower value
[11] = S. cerevisiae deletion strains, locus YNL153C, strain GIM3, stronger effect = lower value
[12] = S. cerevisiae deletion strains, locus YPL241C, strain CIN2, stronger effect = lower value
[13] = S. cerevisiae strains, strain wild type, stronger effect = lower value

Measured: normalized growth

CC(C)C1=CC2=CCC3[C@](C)(CCC[C@]3(C)C(=O)O)C2CC1 (stereo partly drawn)
0.996 (inactive) and 0.843 (active): [6]
0.782 (active) and 0.89 (inactive): S. cerevisiae deletion strains, locus YJL095W, strain BCK1, stronger effect = lower value
active: S. cerevisiae deletion strains, locus YDR162C, strain NBP2, stronger effect = lower value 0.724 | S. cerevisiae deletion strains, locus YHR079C, strain IRE1, stronger effect = lower value 0.851 | [9] 0.637 | [10] 0.542 | S. cerevisiae deletion strains, locus YLR418C, strain cdc73, stronger effect = lower value 0.781 | S. cerevisiae deletion strains, locus YMR307W, strain GAS1, stronger effect = lower value 0.502 | S. cerevisiae deletion strains, locus YOR184W, strain ser1, stronger effect = lower value 0.801 | S. cerevisiae deletion strains, locus YOR231W, strain MKK1, stronger effect = lower value 0.859 | S. cerevisiae deletion strains, locus YPL256C, strain CLN2, stronger effect = lower value 0.824
inactive: [1] 0.957 | S. cerevisiae deletion strains, locus YBR021W, strain FUR4, stronger effect = lower value 1.03 | [2] 0.935 | S. cerevisiae deletion strains, locus YCL029C, strain bik1, stronger effect = lower value 0.995 | S. cerevisiae deletion strains, locus YDL035C, strain GPR1, stronger effect = lower value 0.918 | S. cerevisiae deletion strains, locus YDL074C, strain BRE1, stronger effect = lower value 0.923 | [3] 0.946 | S. cerevisiae deletion strains, locus YDL134C, strain PPH21, stronger effect = lower value 0.935 | S. cerevisiae deletion strains, locus YDL185W, strain tfp1, stronger effect = lower value 0.975 | S. cerevisiae deletion strains, locus YDL192W, strain arf1, stronger effect = lower value 0.939 | S. cerevisiae deletion strains, locus YDR101C, strain arx1, stronger effect = lower value 1.05 | [4] 0.981 | S. cerevisiae deletion strains, locus YDR318W, strain mcm21, stronger effect = lower value 0.925 | S. cerevisiae deletion strains, locus YDR388W, stronger effect = lower value 0.981 | S. cerevisiae deletion strains, locus YDR502C, strain sam2, stronger effect = lower value 0.952 | [5] 0.97 | S. cerevisiae deletion strains, locus YER110C, stronger effect = lower value 0.99 | S. cerevisiae deletion strains, locus YER155C, strain BEM2, stronger effect = lower value 1.02 | S. cerevisiae deletion strains, locus YER167W, strain BCK2, stronger effect = lower value 0.994 | S. cerevisiae deletion strains, locus YGL078C, strain dbp3, stronger effect = lower value 0.978 | S. cerevisiae deletion strains, locus YGL086W, strain mad1, stronger effect = lower value 1.02 | S. cerevisiae deletion strains, locus YGL248W, strain PDE1, stronger effect = lower value 0.928 | S. cerevisiae deletion strains, locus YGR135W, strain pre9, stronger effect = lower value 0.94 | S. cerevisiae deletion strains, locus YGR252W, strain gcn5, stronger effect = lower value 0.986 | S. cerevisiae deletion strains, locus YHR079C, strain IRE1 (second series), stronger effect = lower value 0.974 | S. cerevisiae deletion strains, locus YHR094C, strain hxt1, stronger effect = lower value 0.976 | S. cerevisiae deletion strains, locus YHR129C, strain ARP1, stronger effect = lower value 0.967 | S. cerevisiae deletion strains, locus YHR200W, strain rpn10, stronger effect = lower value 0.995 | S. cerevisiae deletion strains, locus YIL066C, strain RNR3, stronger effect = lower value 0.937 | S. cerevisiae deletion strains, locus YIL073C, strain SPO22, stronger effect = lower value 0.902 | S. cerevisiae deletion strains, locus YIL125W, strain kgd1, stronger effect = lower value 1 | S. cerevisiae deletion strains, locus YIR030C, strain dcg1, stronger effect = lower value 0.974 | S. cerevisiae deletion strains, locus YJL134W, strain LCB3, stronger effect = lower value 0.977 | S. cerevisiae deletion strains, locus YJL168C, strain set2, stronger effect = lower value 0.977 | S. cerevisiae deletion strains, locus YJL187C, strain SWE1 (second series), stronger effect = lower value 0.96 | [7] 1.02 | S. cerevisiae deletion strains, locus YJR066W, strain TOR1, stronger effect = lower value 0.857 | S. cerevisiae deletion strains, locus YKL009W, strain mrt4, stronger effect = lower value 0.958 | S. cerevisiae deletion strains, locus YKL068W, stronger effect = lower value 0.971 | S. cerevisiae deletion strains, locus YKL085W, strain MDH1 (second series), stronger effect = lower value 0.966 | S. cerevisiae deletion strains, locus YKL085W, strain MDH1, stronger effect = lower value 0.966 | [8] 0.958 | S. cerevisiae deletion strains, locus YKR001C, strain vps1, stronger effect = lower value 1.01 | S. cerevisiae deletion strains, locus YLR058C, strain SHM2, stronger effect = lower value 0.944 | S. cerevisiae deletion strains, locus YLR102C, strain apc9, stronger effect = lower value 0.985 | S. cerevisiae deletion strains, locus YLR113W, strain HOG1, stronger effect = lower value 0.859 | S. cerevisiae deletion strains, locus YLR268W, strain sec22, stronger effect = lower value 1.01 | S. cerevisiae deletion strains, locus YLR330W, strain CHS5, stronger effect = lower value 0.984 | S. cerevisiae deletion strains, locus YLR342W, strain FKS1 (second series), stronger effect = lower value 0.859 | S. cerevisiae deletion strains, locus YLR371W, strain rom2, stronger effect = lower value 0.992 | S. cerevisiae deletion strains, locus YML016C, strain PPZ1, stronger effect = lower value 0.966 | S. cerevisiae deletion strains, locus YML032C, strain rad52, stronger effect = lower value 0.949 | S. cerevisiae deletion strains, locus YML124C, strain tub3, stronger effect = lower value 0.979 | S. cerevisiae deletion strains, locus YMR078C, strain ctf18, stronger effect = lower value 0.974 | S. cerevisiae deletion strains, locus YMR223W, strain ubp8, stronger effect = lower value 0.923 | S. cerevisiae deletion strains, locus YNL067W, strain RPL9B, stronger effect = lower value 0.972 | [11] 0.967 | S. cerevisiae deletion strains, locus YNL183C, strain NPR1, stronger effect = lower value 0.894 | S. cerevisiae deletion strains, locus YNL233W, strain BNI4, stronger effect = lower value 0.987 | S. cerevisiae deletion strains, locus YNL250W, strain rad50, stronger effect = lower value 0.963 | S. cerevisiae deletion strains, locus YNL271C, strain bni1, stronger effect = lower value 0.963 | S. cerevisiae deletion strains, locus YNL298W, strain CLA4, stronger effect = lower value 0.995 | S. cerevisiae deletion strains, locus YNL307C, strain MCK1, stronger effect = lower value 0.945 | S. cerevisiae deletion strains, locus YNR052C, strain pop2, stronger effect = lower value 0.95 | S. cerevisiae deletion strains, locus YOL006C, strain TOP1, stronger effect = lower value 0.937 | S. cerevisiae deletion strains, locus YOL012C, strain htz1 1.21 | S. cerevisiae deletion strains, locus YOL147C, strain pex11, stronger effect = lower value 0.987 | S. cerevisiae deletion strains, locus YOR061W, strain CKA2, stronger effect = lower value 0.921 | S. cerevisiae deletion strains, locus YOR069W, strain VPS5, stronger effect = lower value 0.972 | S. cerevisiae deletion strains, locus YOR136W, strain idh2, stronger effect = lower value 0.999 | S. cerevisiae deletion strains, locus YOR144C, strain elg1, stronger effect = lower value 0.982 | S. cerevisiae deletion strains, locus YOR316C, strain cot1, stronger effect = lower value 0.979 | [12] 0.967 | S. cerevisiae deletion strains, locus YPR119W, strain clb2, stronger effect = lower value 0.977 | S. cerevisiae deletion strains, locus YPR141C, strain kar3, stronger effect = lower value 0.958 | S. cerevisiae deletion strains, locus YPR163C, strain tif3, stronger effect = lower value 0.976 | S. cerevisiae deletion strains, locus YPR167C, strain met16, stronger effect = lower value 0.98 | S. cerevisiae deletion strains, strain wtn01, stronger effect = lower value 1.06 | [13] 0.962

O=C(O)CC(CC(=O)O)c1ccc(C(F)(F)F)cc1
inactive: [1] 0.994 | [2] 1 | S. cerevisiae deletion strains, locus YCL061C, strain MRC1, stronger effect = lower value 0.981 | [3] 0.999 | [4] 0.938 | [5] 1.01 | S. cerevisiae deletion strains, locus YGR078C, strain PAC10, stronger effect = lower value 0.993 | S. cerevisiae deletion strains, locus YGR229C, strain SMI1, stronger effect = lower value 0.985 | [6] 1.03 | S. cerevisiae deletion strains, locus YHR087W, strain rtc3, stronger effect = lower value 1 | [7] 0.991 | S. cerevisiae deletion strains, locus YJR075W, strain HOC1, stronger effect = lower value 0.993 | [8] 1 | [9] 1.02 | S. cerevisiae deletion strains, locus YLR058C, strain SHM2 (second series), stronger effect = lower value 0.999 | S. cerevisiae deletion strains, locus YLR085C, strain ARP6, stronger effect = lower value 1.02 | [10] 1.01 | S. cerevisiae deletion strains, locus YML094W, strain GIM5, stronger effect = lower value 1.02 | S. cerevisiae deletion strains, locus YMR219W, strain ESC1, stronger effect = lower value 0.999 | S. cerevisiae deletion strains, locus YMR263W, strain SAP30, stronger effect = lower value 0.993 | [11] 0.99 | S. cerevisiae deletion strains, locus YNL298W, strain CLA4 (second series), stronger effect = lower value 1.04 | S. cerevisiae deletion strains, locus YNL322C, strain KRE1, stronger effect = lower value 1.01 | S. cerevisiae deletion strains, locus YNR030W, strain Alg12, stronger effect = lower value 1.02 | S. cerevisiae deletion strains, locus YPL055C, strain LGE1, stronger effect = lower value 0.918 | [12] 1.04 | S. cerevisiae deletion strains, locus YPR135W, strain CTF4, stronger effect = lower value 0.963 | [13] 0.995

From PubChem BioAssay AID1159580 (chemical genetic matrix, 2015)
